This is a sample that favours compounds with a hit; in the whole collection about 2% have one here.
CHT allo act – allosteric activators of human choline transporter CHT; Q9GZV3; CHT-expressing cells, membrane potential dye, choline EC20; active compounds read high; LV-AA mutant CHT in HEK293 cells; B-score at 10 µM; 310,000 tested, 0.49% active; AID 488977;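 active = initial fluorescence not abnormally high and integrated response B-score, plate-corrected, over 3 SD above library mean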
CHT block – inhibitors of human choline transporter CHT | Q9GZV3 | CHT-expressing cells, membrane potential dye, choline response; active compounds read low | 310,000 tested, 0.86% active | B-score at 10 µM;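 active = B-score over 3 SD under the library average, and starting fluorescence ratio not unusually high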;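 note: choline stimulus applied at its EC90 after an EC20 pre-addition; B-score computed on integrated fluorescence ratio after choline addition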
Kir21 inh – Kir2.1 (mouse) channel inhibition | AID 1672 | B-score at 10 µM | 310,000 tested, 0.85% active | HEK293-Kir2.1, FluxOR thallium flux fluorescence; active compounds read low;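 active = fluorescence ratio B-score at or below minus 3 SD of library scores, with starting-brightness B-score within 2 SD, cut at about -4.2 in these data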;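 note: channel flux triggered by added potassium and thallium sulfate stimulus; B-score of peak minus minimum fluorescence over baseline after thallium stimulus; more negative B-score means stronger Kir2.1 block with less thallium influx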
Target sequence (P35561 whole entry, looked up): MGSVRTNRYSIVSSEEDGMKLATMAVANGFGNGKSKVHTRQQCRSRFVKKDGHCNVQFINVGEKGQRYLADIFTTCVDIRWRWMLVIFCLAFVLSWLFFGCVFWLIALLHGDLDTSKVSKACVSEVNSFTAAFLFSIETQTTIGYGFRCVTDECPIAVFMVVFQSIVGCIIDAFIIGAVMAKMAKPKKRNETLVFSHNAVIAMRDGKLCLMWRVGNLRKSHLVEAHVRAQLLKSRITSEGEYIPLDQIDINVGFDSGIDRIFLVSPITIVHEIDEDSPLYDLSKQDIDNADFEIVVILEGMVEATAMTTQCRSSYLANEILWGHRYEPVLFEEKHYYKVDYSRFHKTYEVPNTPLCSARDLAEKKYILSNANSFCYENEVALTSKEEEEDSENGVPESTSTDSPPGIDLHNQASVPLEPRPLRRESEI
H9c2 TAG inh – triacylglycerol accumulation inhibition; inhibition, % at 12.5 µM; H9c2 cells, Nile Red lipid (TAG) fluorescence; cells loaded with 200 µM oleic acid; AID 651582; 230,000 tested, 0.66% active;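 active = pattern-corrected inhibition of lipid staining of at least 50% with the nuclear-stain viability signal not falling by more than 50%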;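 note: 0% = DMSO wells and 100% = triacsin C control wells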
* marks the source's active call; other numbers are inactive results.

Screening CSc1cccc(CN2CCC(Oc3ccc(C(=O)N4CCCCC4)cc3)CC2)c1 returned CHT allo act inactive, CHT block inactive, Kir21 inh -5.54* and H9c2 TAG inh -7.0.
Screening COc1ccc(C(=O)N=c2sc3ccccc3n2C)cc1OC returned CHT allo act inactive, CHT block inactive, Kir21 inh -0.73 and H9c2 TAG inh -4.1.
Screening CC(C)[C@H]1C=C(C(=O)O)O[C@@H](OCCCCO)C1 returned CHT allo act inactive, CHT block inactive, Kir21 inh 0.16 and H9c2 TAG inh 5.1.
Screening Cc1ccc2cc(C#N)c(N3CCCN(C(=O)C4CCCO4)CC3)nc2c1C (stereo unspecified) returned CHT allo act inactive, CHT block -6.12* and Kir21 inh -5.66*.
`S=C1NC2(CCCCC2)Nc2ccccc21` gave CHT allo act inactive, CHT block inactive, Kir21 inh 1.35 and H9c2 TAG inh -19.0.
Cc1nnc(SCc2ccccc2)[nH]c1=O was read as CHT allo act inactive, CHT block inactive, Kir21 inh 0.21 and H9c2 TAG inh -3.9.
`O=C(CN1C(=O)NC2(CCCCC2)C1=O)N1CCN(S(=O)(=O)c2ccc(F)cc2)CC1` gave CHT allo act inactive, CHT block inactive, Kir21 inh 1.24 and H9c2 TAG inh -25.1.
O=C(CCl)Nc1ccc(-c2ccccc2)cc1 was read as CHT allo act inactive, CHT block inactive, Kir21 inh 0.03 and H9c2 TAG inh 56.4*.
Screening COc1cccc(CN(C)CC(=O)Nc2ccccc2C(=O)NC2CC2)c1 returned H9c2 TAG inh -12.1.
Screening COc1ccc(-c2c(=O)n(OCc3ccccc3[N+](=O)[O-])c3ccccc3[n+]2[O-])c(OC)c1 returned CHT allo act inactive, CHT block inactive, Kir21 inh 0.73 and H9c2 TAG inh -8.7.
`COCCN(C(=O)COC(=O)Cc1ccc(Cl)cc1)c1c(N)n(Cc2ccccc2)c(=O)[nH]c1=O` gave H9c2 TAG inh 1.5.
`COc1ccc(CNCC(O)(c2ccccc2)c2ccc(F)cc2)cc1` (stereo unspecified) gave CHT allo act inactive, CHT block inactive and Kir21 inh -7.05*.
Cc1ccc(SCC(=O)Nc2ccccc2N2CCOCC2)cc1 was read as CHT allo act inactive, CHT block inactive and Kir21 inh -12*.
COc1ccccc1CNCC(c1ccccc1)c1ccccc1 was read as CHT allo act inactive, CHT block inactive and Kir21 inh -8.48*.
Screening O=C(C[n+]1cccc2ccccc21)c1ccccc1 returned CHT allo act inactive, CHT block inactive and Kir21 inh 0.48.
`CC(=O)Nc1ccc(NC(=O)c2csc([C@H]3C[C@H](O)[C@@H](CO)O3)n2)cc1` gave H9c2 TAG inh -15.9.
For Cc1ccn(CC(C)C(=O)O)n1 (stereo unspecified) the results were CHT allo act inactive, CHT block inactive, Kir21 inh -0.06 and H9c2 TAG inh 9.6.
Screening CCNC(=O)Cc1c(OC)ccc2cc(Br)ccc12 returned CHT allo act inactive, CHT block inactive, Kir21 inh -0.63 and H9c2 TAG inh -7.2.
`C[C@H]1CN(S(=O)(=O)c2ccc3c(c2)OCCO3)CCN1S(=O)(=O)c1c(F)cccc1F` gave H9c2 TAG inh 12.1.
COc1ccc2nc(NN=C(C)c3ccccn3)cc(C)c2c1 was read as H9c2 TAG inh 67.2*.
Screening Cc1cccc(CN2CCC(C(=O)Nc3cccc(-c4cccc(F)c4)c3)CC2)n1 returned CHT allo act inactive, CHT block inactive and Kir21 inh -5.07*.
Screening CCC(=O)NC(c1ccc(Cl)cc1Cl)c1ccc2cccnc2c1O (stereo unspecified) returned CHT allo act inactive, CHT block inactive, Kir21 inh 0.75 and H9c2 TAG inh 55.3*.
Screening N#CCSc1nnc2sc3ccccc3n12 returned CHT allo act inactive, CHT block inactive, Kir21 inh -1.07 and H9c2 TAG inh -10.7.
Screening CN(c1ccccc1)P(=O)(N(C)c1ccccc1)N(C)c1ccccc1 returned CHT allo act inactive, CHT block inactive, Kir21 inh -5.47* and H9c2 TAG inh -20.1.
Screening CC(C(=O)NCCS(=O)(=O)c1ccc(Br)cc1)S(=O)(=O)c1ccc(Cl)cc1 (stereo unspecified) returned CHT allo act inactive, CHT block inactive and Kir21 inh -0.02.
COc1ccc(Nc2nc(NCC3CCCO3)c3ccccc3n2)c(OC)c1 (stereo unspecified) was read as CHT allo act inactive, CHT block inactive, Kir21 inh -9.9* and H9c2 TAG inh 9.8.
For O=C(NS(=O)(=O)NC1CCCCC1)C1=C(N2CCCC2)COC1=O the results were H9c2 TAG inh 5.6.
For CCCNC(=S)NC1CC2CCCC(C1)N2Cc1ccc(F)cc1 (stereo unspecified) the results were CHT allo act inactive, CHT block inactive and Kir21 inh -0.07.
`O=S(=O)(c1ccc(Cl)cc1)N1CCCC1c1nc2ccccc2s1` (stereo unspecified) gave CHT allo act inactive, CHT block inactive, Kir21 inh -4.67* and H9c2 TAG inh -13.9.
O=C(CCl)N(Cc1cc(=O)[nH]c2ccccc12)c1ccccc1 was read as CHT allo act inactive, CHT block inactive and Kir21 inh -0.91.
`Cn1cc(NC(=O)Nc2ccc(C(F)(F)F)cc2)c(C(F)(F)F)n1` gave CHT allo act inactive, CHT block inactive, Kir21 inh -1.15 and H9c2 TAG inh -27.5.
Screening Cc1cccc(-c2nc(CN3CCCC(C(=O)NC4CCCCCC4)C3)c(C)o2)c1 (stereo unspecified) returned CHT allo act inactive, CHT block inactive, Kir21 inh -0.27 and H9c2 TAG inh 11.0.
`CN(C)CCCNc1cc(-c2ccccc2)nc2cc(-c3cccc(F)c3)nn12` gave CHT allo act inactive, CHT block inactive and Kir21 inh -2.16.
Screening COc1ccc(OCC(O)Cn2c(=N)n(CCN3CCOCC3)c3ccccc32)cc1 (stereo unspecified) returned CHT allo act inactive, CHT block inactive, Kir21 inh 1.49 and H9c2 TAG inh -16.1.
For O=C(Oc1ccc(C(=S)N2CCCCC2)cc1)c1ccccc1 the results were CHT allo act inactive, CHT block inactive and Kir21 inh -4.59*.
Screening Cc1nn(-c2ccc([N+](=O)[O-])cc2)c2c1C(c1cccc(Br)c1)N1C(=N2)C(=O)Nc2ccccc21 (stereo unspecified) returned CHT allo act inactive, CHT block -6.63* and Kir21 inh 0.72.
For CCCCn1c(=NC(=O)c2ccco2)c(C(=O)OCC)cc2c(=O)n3ccccc3nc21 the results were CHT allo act inactive, CHT block inactive, Kir21 inh 0.56 and H9c2 TAG inh 17.1.
For CCCn1c(-c2ccc(OC)cc2)nc2ccccc21 the results were CHT allo act inactive, CHT block inactive, Kir21 inh -4.49* and H9c2 TAG inh -44.6.
For CCn1nc([N+](=O)[O-])c(C(C#N)c2nc3cc(C(F)(F)F)ccc3s2)c(Cl)c1=O (stereo unspecified) the results were CHT allo act inactive, CHT block inactive and Kir21 inh -5.52*.

Assay outcomes (PubChem BioAssay)
